Source: PubChem BioAssay AID1159580 (chemical genetic matrix, 2015)
Several values for one entry are separate records, joined by “and”; a condition that tells them apart may be missing. Equal values may be shown once. Screen size: about 5,500 compounds; about 2,000 (36%) were called active. Inconclusive results (about 18%) are left out. Cut-off read from the data, not from the text of the source: active = normalized growth mostly below about 0.91 (no sharp cut-off); inconclusive = no clear call, values can overlap the other calls; inactive = mostly above about 0.92. The list shows a part of the results.

Test: chemical genetic growth profiling, strain panel (AID 1159580);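 note: tested at 20 µM; growth read once vehicle control cultures reached saturation at 30 °C; 1 = growth at the plate median or of vehicle wells; lower values mean less growth of the strain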
Settings: S. cerevisiae deletion strains, growth OD

Measured: normalized growth

Cc1ccc(C)c(OCCCC(C)(C)C(=O)O)c1
inactive: locus YAL021C, strain ccr4, stronger effect = lower value 0.986 | locus YAL026C, strain drs2, stronger effect = lower value 0.919 | locus YAL030W, strain snc1, stronger effect = lower value 0.981 | locus YBL061C, strain skt5, stronger effect = lower value 0.975 | locus YBR009C, strain hhf1, stronger effect = lower value 0.957 | locus YBR021W, strain FUR4, stronger effect = lower value 0.926 | locus YBR023C, strain chs3, stronger effect = lower value 0.964 | locus YBR171W, strain sec66, stronger effect = lower value 0.948 | locus YBR229C, strain ROT2, stronger effect = lower value 0.939 | locus YBR231C, strain swc5, stronger effect = lower value 0.986 | locus YBR279W, strain paf1, stronger effect = lower value 0.983 | locus YCL011C, strain gbp2, stronger effect = lower value 0.978 | locus YCL016C, strain dcc1, stronger effect = lower value 0.949 | locus YCL061C, strain MRC1, stronger effect = lower value 0.968 | locus YCL069W, strain vba3, stronger effect = lower value 0.987 | locus YCR088W, strain abp1, stronger effect = lower value 0.982 | locus YDL005C, strain med2, stronger effect = lower value 0.982 | locus YDL040C, strain nat1, stronger effect = lower value 0.987 | locus YDL074C, strain BRE1, stronger effect = lower value 0.858 | locus YDL101C, strain DUN1, stronger effect = lower value 0.975 | locus YDL192W, strain arf1, stronger effect = lower value 0.931 | locus YDR001C, strain nth1, stronger effect = lower value 0.973 | locus YDR069C, strain doa4, stronger effect = lower value 0.987 | locus YDR159W, strain sac3, stronger effect = lower value 0.962 | locus YDR195W, strain ref2 1.1 | locus YDR297W, strain sur2, stronger effect = lower value 0.992 | locus YDR334W, strain swr1, stronger effect = lower value 0.99 | locus YDR335W, strain msn5, stronger effect = lower value 0.989 | locus YEL003W, strain gim4, stronger effect = lower value 0.97 | locus YEL037C, strain rad23, stronger effect = lower value 0.979 | locus YEL061C, strain CIN8 (second series), stronger effect = lower value 0.98 | locus YEL061C, strain CIN8, stronger effect = lower value 0.943 | locus YER015W, strain faa2, stronger effect = lower value 1.01 | locus YER016W, strain bim1, stronger effect = lower value 0.976 | locus YER110C, stronger effect = lower value 0.937 | locus YER111C, strain swi4, stronger effect = lower value 0.981 | locus YER155C, strain BEM2 (second series), stronger effect = lower value 1.03 | locus YER155C, strain BEM2, stronger effect = lower value 0.939 | locus YER167W, strain BCK2, stronger effect = lower value 0.959 | locus YFR010W, strain ubp6, stronger effect = lower value 0.991 | locus YGL167C, strain pmr1, stronger effect = lower value 0.963 | locus YGL173C, strain kem1, stronger effect = lower value 0.955 | locus YGL227W, strain vid30, stronger effect = lower value 0.984 | locus YGL240W, strain doc1, stronger effect = lower value 0.999 | locus YGL248W, strain PDE1, stronger effect = lower value 0.914 | locus YGL253W, strain hxk2, stronger effect = lower value 0.975 | locus YGR135W, strain pre9, stronger effect = lower value 0.895 | locus YGR252W, strain gcn5, stronger effect = lower value 0.794 | locus YHR013C, strain ard1, stronger effect = lower value 1.02 | locus YHR027C, strain rpn1, stronger effect = lower value 0.983 | locus YHR094C, strain hxt1, stronger effect = lower value 0.941 | locus YHR129C, strain ARP1, stronger effect = lower value 0.945 | locus YHR142W, strain chs7, stronger effect = lower value 0.957 | locus YHR200W, strain rpn10, stronger effect = lower value 0.924 | locus YIL066C, strain RNR3, stronger effect = lower value 0.936 | locus YIL073C, strain SPO22, stronger effect = lower value 0.891 | locus YIR030C, strain dcg1, stronger effect = lower value 0.931 | locus YJL092W, strain hpr5, stronger effect = lower value 0.979 | locus YJL095W, strain BCK1 (second series), stronger effect = lower value 0.983 | locus YJL115W, strain asf1, stronger effect = lower value 1 | locus YJL134W, strain LCB3, stronger effect = lower value 0.938 | locus YJL154C, strain vps35, stronger effect = lower value 0.994 | locus YJL164C, strain tpk1, stronger effect = lower value 0.979 | locus YJL166W, strain qcr8, stronger effect = lower value 0.975 | locus YJL168C, strain set2, stronger effect = lower value 0.941 | locus YJL187C, strain SWE1 (second series), stronger effect = lower value 0.942 | locus YJL187C, strain SWE1, stronger effect = lower value 0.985 | locus YJR043C, strain POL32, stronger effect = lower value 0.935
0.819 (inactive) and 0.823 (active): locus YJL095W, strain BCK1, stronger effect = lower value
active: locus YCL029C, strain bik1, stronger effect = lower value 0.894 | locus YDL035C, strain GPR1, stronger effect = lower value 0.845 | locus YDL185W, strain tfp1, stronger effect = lower value 0.309 | locus YDR101C, strain arx1, stronger effect = lower value 0.872 | locus YDR137W, strain rgp1, stronger effect = lower value 0.699 | locus YDR162C, strain NBP2, stronger effect = lower value 0.832 | locus YDR318W, strain mcm21, stronger effect = lower value 0.866 | locus YDR388W, stronger effect = lower value 0.874 | locus YDR392W, strain spt3, stronger effect = lower value 0.58 | locus YDR502C, strain sam2, stronger effect = lower value 0.852 | locus YGL078C, strain dbp3, stronger effect = lower value 0.485 | locus YGL086W, strain mad1, stronger effect = lower value 0.877 | locus YHR079C, strain IRE1 (second series), stronger effect = lower value 0.869 | locus YHR079C, strain IRE1, stronger effect = lower value 0.833 | locus YIL125W, strain kgd1, stronger effect = lower value 0.356 | locus YJL129C, strain trk1, stronger effect = lower value 0.857
0.95 (inactive) and 0.784 (active): locus YHR030C, strain SLT2, stronger effect = lower value
